Reference: the supplement of paper PMC8371130
Where a name gives a salt, the structure may show the parent alone.

Tested on: HL-1
Experiment: relative cell viability (CellTiter-Glo) vs DMSO control (% of DMSO control); higher = more viable cells
How it was run: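 Viability of HL-1 mouse atrial cardiomyocytes was assessed by CellTiter-Glo luminescence and normalised to vehicle-treated control cells. Cells were plated in 384-well plates at 1000 cells per well with compounds at 40, 200, 1000 or 5000 nM in 0.01% DMSO, and one day later were placed at 1% O2 for 48 h, then reoxygenated for 24 h, or kept in normoxia for the same duration.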

[1] = oxygen condition: hypoxia 48 h (1% O2) + reoxygenation 24 h, 40 nM
[2] = oxygen condition: hypoxia 48 h (1% O2) + reoxygenation 24 h, 200 nM
[3] = oxygen condition: hypoxia 48 h (1% O2) + reoxygenation 24 h, 1000 nM
[4] = oxygen condition: hypoxia 48 h (1% O2) + reoxygenation 24 h, 5000 nM
[5] = oxygen condition: normoxia 72 h, 40 nM
[6] = oxygen condition: normoxia 72 h, 200 nM
[7] = oxygen condition: normoxia 72 h, 1000 nM
[8] = oxygen condition: normoxia 72 h, 5000 nM

SMILES	relative cell viability [1]	relative cell viability [2]	relative cell viability [3]	relative cell viability [4]	relative cell viability [5]	relative cell viability [6]	relative cell viability [7]	relative cell viability [8]
CN(C)CCc1c[nH]c2ccc(C[C@H]3COC(=O)N3)cc12 [Zolmitriptan]	105	104	104	110	108	104	102	102
O=C(CCCN1CC=C(n2c(=O)[nH]c3ccccc32)CC1)c1ccc(F)cc1 [Droperidol]	94.9	102	105	103	97.3	97	93.9	106
Nc1nc2[nH]cc(CCc3ccc(C(=O)N[C@@H](CCC(=O)O)C(=O)O)cc3)c2c(=O)[nH]1 [Pemetrexed]	116	104	85.8	74.8	104	95.5	90.8	69.6
Cc1[nH]c(=O)c(C#N)cc1-c1ccncc1 [Milrinone]	102	106	105	111	99.8	108	99.1	113
O=C(O)CCCN1CCC(O[C@@H](c2ccc(Cl)cc2)c2ccccn2)CC1 [Bepotastine Besilate]	112	108	111	120	113	115	115	131
CCCCCCNC(=O)n1cc(F)c(=O)[nH]c1=O [Carmofur]	102	83.8	51.6	18.3	99.2	81.2	44.3	15.1
COc1cc([C@@H]2c3cc4c(cc3[C@@H](O[C@@H]3O[C@@H]5CO[C@@H](c6cccs6)O[C@H]5[C@H](O)[C@H]3O)[C@H]3COC(=O)[C@H]23)OCO4)cc(OC)c1O [Teniposide]	96.6	102	98.2	115	105	104	102	118
Cn1nnc2c(C(N)=O)ncn2c1=O [Methazolastone]	102	106	111	106	114	106	107	112
CCC1=C(C)CN(C(=O)NCCc2ccc(S(=O)(=O)NC(=O)N[C@H]3CC[C@H](C)CC3)cc2)C1=O [Glimepiride]	93.1	96.3	95.2	106	88.9	77.4	94.7	105
CNC[C@H](O)c1ccc(O)c(O)c1 [Epinephrine bitartrate]	99.2	98.8	97.2	6.86	101	102	98.4	3.42
COc1cc(Nc2c(C#N)cnc3cc(OCCCN4CCN(C)CC4)c(OC)cc23)c(Cl)cc1Cl [Bosutinib]	103	104	107	121	110	125	107	116
CC1=CC(=O)c2ccccc2C1=O [Menadione]	100	98.2	102	109	101	104	101	106
CN(Cc1cnc2nc(N)nc(N)c2n1)c1ccc(C(=O)N[C@@H](CCC(=O)O)C(=O)O)cc1 [Abitrexate]	75.8	51.7	42.5	42	58.2	52.2	41.8	43.9
CC(=O)Oc1cc2c(s1)CCN(C(C(=O)C1CC1)c1ccccc1F)C2 (stereo unspecified) [Prasugrel]	115	104	106	110	106	105	122	120
Nc1nc(Cl)nc2c1ncn2[C@@H]1O[C@H](CO)[C@@H](O)[C@@H]1F [Clofarabine]	114	69.7	6.59	2.39	106	62.6	3.43	1.95
C[C@H](CCC(=O)O)[C@H]1CC[C@H]2[C@@H]3[C@@H](O)C[C@@H]4C[C@H](O)CC[C@]4(C)[C@H]3CC[C@]12C [Ursodiol]	103	106	118	106	99.7	105	119	108
N[C@@H]1CN(c2c(F)cc3c(=O)c(C(=O)O)cn([C@@H]4C[C@@H]4F)c3c2Cl)CC12CC2 [Sitafloxacin hydrate]	101	98.6	104	108	103	95.3	99	108
Cc1c(-c2ccc(O)cc2)n(Cc2ccc(OCCN3CCCCCC3)cc2)c2ccc(O)cc12 [Bazedoxifene HCl]	107	99.8	101	84.1	98.6	97.9	105	45.6
CCC(=O)O[C@@H](O[P@](=O)(CCCCc1ccccc1)CC(=O)N1C[C@H](C2CCCCC2)C[C@H]1C(=O)O)C(C)C [Fosinopril sodium]	106	99.9	101	108	101	103	106	111
C[C@]12CC[C@@H]3c4ccc(O)cc4CC[C@H]3[C@@H]1C[C@@H](O)[C@@H]2O [Estriol]	101	99.3	95.4	103	105	101	99.8	104
CC(=O)O[C@H]1C(=O)[C@@]2(C)[C@H]([C@H](OC(=O)c3ccccc3)[C@]3(O)C[C@H](OC(=O)[C@H](O)[C@@H](NC(=O)c4ccccc4)c4ccccc4)C(C)=C1C3(C)C)[C@]1(OC(C)=O)CO[C@@H]1C[C@@H]2O [Paclitaxel]	42.4	42.8	39.9	30.5	52.3	52.2	33.2	22.2
Oc1ccc(OCc2ccccc2)cc1 [Monobenzone]	99.6	114	110	103	107	104	108	99.8
